Assay outcomes from PubChem.
AmpC no deterg: qHTS Inhibitors of AmpC Beta-Lactamase (assay without detergent). P00811. AmpC nitrocefin hydrolysis, absorbance 480 nm, 0.0001% Triton. Potency, µM (series often up to 57.1 µM), without a hit: top-dose activity change, negative = inhibition, usual class: inhibitors. actives 0.52% (n = 330,000). AID 485341, 2010;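 also: plate controls were no compound for no effect and no enzyme for full effect; nearly all actives have a fitted effect of over 20% in size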
Target sequence (P00811 whole entry, looked up): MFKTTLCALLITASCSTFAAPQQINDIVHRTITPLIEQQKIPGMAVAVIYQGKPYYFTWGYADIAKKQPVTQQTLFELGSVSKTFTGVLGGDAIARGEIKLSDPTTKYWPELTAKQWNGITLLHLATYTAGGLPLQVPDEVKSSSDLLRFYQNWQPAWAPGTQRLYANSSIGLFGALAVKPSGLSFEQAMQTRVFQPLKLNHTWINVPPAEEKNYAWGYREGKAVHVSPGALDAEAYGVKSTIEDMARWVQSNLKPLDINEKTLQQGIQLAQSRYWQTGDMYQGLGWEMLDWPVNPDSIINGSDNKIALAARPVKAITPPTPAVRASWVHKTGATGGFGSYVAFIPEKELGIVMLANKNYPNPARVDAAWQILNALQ
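AmpC (5.3 nM in the dispensed reagent) in 20 mM phosphate pH 7.0 with 0.01% (detergent screen) or 0.0001% Triton X-100 was preincubated with compounds for 15 min at room temperature. Nitrocefin was then added from an 800 uM solution, and hydrolysis was followed at 480 nm.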
AMA1 RON2 block: qHTS for Inhibitors of AMA1-RON; Towards Development of Antimalarial Drug Lead: Primary Screen | Plasmodium falciparum AMA1 (3D7) - RON2 peptide interaction | AlphaScreen AMA1-biotinylated RON2 peptide binding | Potency, µM (highest dose often 58.2 µM), for inactives: top-dose activity change, negative = inhibition, most hits filed as inhibitors | actives 0.2% (n = 360,000) | AID 720542, 2013;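 also: 0% = vehicle wells and -100% = peptide control; nearly all actives have a fitted effect of over 45% in size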
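AMA1 (3D7) with his tag at 25 nM final met compounds first, then biotinylated RON2 peptide at 25 nM; detection used donor plus acceptor beads, 10 µg/mL apiece, read by AlphaScreen after 30 min at room temperature.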
RE007 growth inh: qHTS Assay for Inhibitors of the HIV-1 protein Vpr; S. pombe RE007 Vpr strain, BacTiter-Glo ATP luminescence, 24 h; Potency, µM (highest dose often 92.2 µM), without a hit: at the highest dose activity change, negative = less growth, hits mostly inhibitors; actives 0.21% (n = 360,000); AID 651644, 2012; active = well fitted falling curve with a large enough effect; inconclusive = small, poorly fitted or top-dose-only effect; inactive = no such curve, though single readings can be large or run the other way; also: nearly all actives have a fitted effect of over 50% in size
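Fission yeast strain RE007, carrying one chromosomally integrated HIV-1 vpr copy, was seeded at OD 0.01 in PMG+AL medium with 23 nL pinned compound. After 24 h at 30 °C and 99% humidity, viability was read by BacTiter-Glo luminescence.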
AmpC inh detg: qHTS Inhibitors of AmpC Beta-Lactamase (assay with detergent); P00811; AmpC hydrolysis of nitrocefin, absorbance 480 nm, 0.01% Triton; Potency, µM (doses to about 114 µM), for inactives: at the top dose activity change, negative = inhibition, actives largely listed as inhibitors; actives 0.041% (n = 370,000); AID 485294, 2010;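 also: 0% = no-compound wells and -100% = no-enzyme wells; nearly all actives have a fitted effect of over 25% in size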
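20 mM phosphate pH 7.0 + 0.01% (detergent screen) or 0.0001% Triton X-100; 5.3 nM AmpC reagent; cpd preinc 15 min RT; nitrocefin (800 uM stock) to start; A480 q20 s × 4 min; Activity was normalised to no-enzyme and no-compound control wells.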
Starred values were filed as active, the others as inactive; ? = inconclusive; . = no result shown; [ ] = another dose, or the depositor's remark. The list is not random: actives were taken first. Their share in the collection is about 0.79%. Unless noted, calls follow the shape of the dose curve; as a rule, active = well fitted curve in the direction sought with a large enough effect; inconclusive = small, poorly fitted or top-dose-only effect, or another doubt; inactive = no such curve, though single readings can be large; an effect the other way counts as inactive or inconclusive. Unless noted, % is scaled to controls: 0 for no effect and ±100 for the full control effect; potency is read from the fitted curve at half-maximal effect.

SMILES	AmpC no deterg	AMA1 RON2 block	RE007 growth inh	AmpC inh detg
O=C(CCN1CCc2ccccc21)c1ccc2c(c1)OCCO2	-15.9%	?	?	?
N=C1C(c2nc3ccccc3s2)=C(O)CN1NC(=O)c1c[nH]c2ccccc12	15.8µM*	-15.9%	-4.3%	0.5%
CCc1ccc(C(=O)c2cn(CC(=O)Nc3cc(C)ccc3C)c3nc(C)ccc3c2=O)cc1	.	.	.	3.7%
O=c1n(Cc2ccc(Cl)cc2)c2ccccc2c2nc(-c3ccccc3)nn12	.	.	.	-7.4%
CCc1ccc(-n2c(=O)c3c4c(sc3n(CC(=O)NCCCOC)c2=O)CCCC4)cc1	.	.	.	17.0%
N#CCCN1CCN(S(=O)(=O)c2ccc(S(=O)(=O)NCc3ccccc3)cc2)CC1	10µM*	-0.7%	-6.3%	?
Cc1c(C(=O)N2CCC(C)CC2)c(S(=O)(=O)N(Cc2ccccc2)C(C)(C)C)c(C)n1C	.	.	.	10.3%
C=CC(=O)Nc1cccc(Oc2ccnc(Nc3ccc(N4CCN(C)CC4)cc3)n2)c1	.	?	-18.7%	.
CCCCCCN1C=C/C(=C\C=C(C#N)C#N)c2ccccc21	-3.9%	-14.8%	-3.1%	?
COc1ccc(/C=C/C(=O)NC(=S)NNC(=O)[C@H]2C[C@@H]2c2ccccc2)cc1OC	7.08µM*	129.6%	10.4%	-3.1%
O=C(NNc1ccccc1[N+](=O)[O-])Nc1ccc(Cl)c(Cl)c1	25.1µM*	-8.1%	11.4%	-14.6%
Oc1c(Cl)cc(Cl)cc1/C=N/NC(=S)NC1CC2C=CC1C2 (configuration not stated)	8.91µM*	-11.9%	17.7%	-1.2%
Cn1nnnc1SCCCNCc1ccccc1OCc1ccccc1Cl	.	.	.	-1.1%
Cc1ccccc1S(=O)Cc1ccc(C(=O)NC2CCCCCC2)o1 (configuration not stated)	.	.	.	-2.3%
C/C(=N\NC(=O)c1ccc(NS(=O)(=O)c2cccs2)cc1)c1ccc(Cl)cc1	?	12.5%	-5.7%	?
COc1cccc(/C=N/N2CCN(c3ccccc3OC)CC2)c1	-5.3%	?	-24.5%	3.2%
Cc1nn(-c2nc3ccccc3[nH]2)c(=O)c2ccccc12	-20.2%[11.4 µM]	-1.5%	6.31µM*	?
Cc1cc(Nc2ccccc2)n(-c2nc3ccccc3[nH]2)n1	?	-11.0%	35.5µM*	-9.3%
Cc1ccc(S(=O)(=O)NNC(=O)C(=O)NNS(=O)(=O)c2ccc(C)cc2)cc1	-24.9%	75.0%	?	5.7%
O=C(Nc1cccc(NC(=O)c2cccs2)c1)c1ccc2c(c1)OCO2	10µM*	6.9%	2.6%	?
CCN(CC)C(=O)c1sc2c(c1C)c(=O)n(-c1ccccc1)c(=O)n2Cc1c(C)cc(C)cc1C	.	.	.	6.6%
Clc1ccc(-c2nc3ccncc3[nH]2)cc1	-20.0%	-20.5%	39.8µM*	?
COc1ccc(Oc2nc(-c3cccnc3)nc3ccccc23)cc1	7.3%	-19.0%	-6.6%	2.1%
C=CC(=O)Nc1cccc(Oc2ccnc3[nH]ccc23)c1	.	25.1µM*	-22.0%	.
Cc1ccccc1CNCCSc1nnnn1-c1ccccc1	.	.	.	23.8%
SMILES	AmpC no deterg	AMA1 RON2 block	RE007 growth inh	AmpC inh detg
O=C(Nc1ccc(Br)cc1)Nc1nc2c(s1)CCCCCC2	.	.	.	20.3%
COc1cccc(C(=O)Nc2cccc(OCc3cc(=O)n4c5c(sc4n3)CCCC5)c2)c1	.	.	.	-2.0%
COc1ccccc1C1CC(c2cccs2)=Nc2ccccc2S1 (configuration not stated)	-22.2%	?	-16.2%	?
CC(=Nc1ccccc1O)c1sc2ccccc2c1O	7.08µM*	64.8%	?	-5.0%
CC1CCCC(C)N1/N=C/c1ccc([N+](=O)[O-])cc1 (configuration not stated)	-9.2%	?	-10.7%	1.0%
COc1cccc(-n2cc(C(=O)NCc3ccccc3OC)c3ccccc3c2=O)c1	.	.	.	0.2%
CCN1CCN(c2cc(N3CCN(C(=O)c4ccco4)CC3)c3c4c(onc24)-c2ccccc2C3=O)CC1	147.0%	22.4µM*	-19.3%	-13.1%
CCOC(=O)c1c(-c2ccccc2)nc2c(C)cccn12	19.7%	0.7%	14.1µM*	-10.4%
CN(C)c1ccc(-n2cccc2)cc1	-4.5%	20µM*	-18.2%	-1.2%
O=C1c2cccc3c([N+](=O)[O-])ccc(c23)C(=O)N1c1ccccn1	-1.4%	-13.3%	28.2µM*	0.2%
O=C(NNc1ccccc1[N+](=O)[O-])Nc1ccccc1	-22.6%	7.2%	-3.2%	3.5%
COc1ccc(C)cc1NC(=O)c1ccc(NS(=O)(=O)c2cccc3cccnc23)cc1	-19.8%	31.5%	-6.8%	-3.7%
COC(=O)Nc1c(-c2ccccc2)nc2ccccn12	-14.0%	3.2%	-4.7%	?
Cc1ccc2c(c1C)NC(C(=O)O)C1CC=CC21 (configuration not stated)	-46.8%	11.9µM*	-0.1%	?
CC1CN(S(=O)(=O)c2ccc(C(=O)Nc3nc(-c4cc5ccccc5o4)cs3)cc2)CC(C)O1 (configuration not stated)	-9.6%	-6.7%	11.7%	-14.7%
O=C(Nc1ccccn1)c1onc2c1CCCC2	-15.5%	-1.8%	10µM*	-17.3%
CCOC(=O)c1ccc2c(c1)C1C=CCC1C(C(=O)O)N2 (configuration not stated)	-45.9%	.	.	?
CCCC(=O)Nc1nc2c(s1)COc1ccccc1-2	-22.1%	-1.7%	-4.0%	-6.5%
CCCCC(=O)Nc1nc2c(s1)COc1ccccc1-2	-0.9%	-4.1%	-10.3%	-13.1%
COc1ccccc1N1CCN(/N=C/c2cccc(Cl)c2)CC1	-5.5%	14.1µM*	?	-4.9%
Cc1ccc(NNS(=O)(=O)c2ccc(C)cc2)cc1	-33.1%	-15.5%	31.6µM*	-8.8%
COc1cccc(OC)c1C(=O)NC(=S)NNC(=O)[C@H]1C[C@@H]1c1ccccc1	-51.6%	160.3%	-1.1%	-5.3%
O=C(Nc1cccc(NC(=O)c2ccco2)c1)c1ccc2c(c1)OCO2	11.2µM*	2.2%	-10.0%	-6.1%
CO/N=C(/C(=O)N[C@@H]1C(=O)N2C(C(=O)O)=CCS[C@H]12)c1cnc(N)s1	-33.8%	.	.	50.1µM*
Cn1c(/C(C#N)=C/c2ccc(-c3ccc(S(N)(=O)=O)cc3)o2)nc2ccccc21	20µM*	0.0%	5.3%	-16.5%
C/C(=N\NC(=O)c1ccc(NS(=O)(=O)c2cccs2)cc1)c1ccc2c(c1)OCO2	17.8µM*	23.5%	-3.6%	1.5%
Cc1ccc(C)c(CSc2cn(CCNC(=O)c3cccs3)c3ccccc23)c1	.	.	.	4.6%
CN(/N=C/c1ccc([N+](=O)[O-])o1)c1ccccc1	-22.7%	12.6µM*	-29.9%	4.4%
COC(=O)C1=C(C)N(Cc2ccc(C)cc2)C(=O)/C1=C\c1cc(OC)c(OC)c(OC)c1	88.5%	35.5µM*	-14.4%	-10.7%
